Assay [1] in a line: antimalarial activity against Dd2 strain (AID 2302;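 active = growth inhibition above 50% at the single 2 µM test dose, taken to imply half-maximal potency below 2 µM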;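 note: 0% = DMSO untreated growth and 100% = chloroquine plus artemisinin killed control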). Conditions: P. falciparum Dd2 in RBCs, LDH growth readout, 72 h; at 2 µM; stronger effect = higher value.
A short description of assay [2]: human hepatoma cell viability loss – ATP luminescence, cytotoxicity control for P. falciparum antimalarial project, primary screen (AID 2303;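 active = inhibition above 50%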;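 note: 0% = DMSO wells and 100% = digitonin-killed cells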). Conditions: HepG2 viability, 24-48 h, at 10 µM, stronger effect = higher value.
Assay [3] addresses L-lactate dehydrogenase (Plasmodium falciparum (isolate CDC / Honduras)) (UniProt Q27743). Description: PfLDH activity inhibition – cell lysate, 3D7 strain, counter-screen for P. falciparum growth inhibition project (AID 2304).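 Note: 0% = vehicle and 100% = reference inhibitor.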 Conditions: P. falciparum 3D7 crude extract, LDH APAD/NBT absorbance; at 2 µM; stronger effect = higher value. In general terms: A counterscreen serves to expose hits that act by an unwanted route or on another target.

A short description of assay [4]: inhibition of 3D7 malaria parasite growth – strain 3D7 (AID 2306).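 Note: 0% = DMSO wells and 100% = chloroquine plus artemisinin control wells.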 The following applies: P. falciparum 3D7 erythrocytic growth, LDH absorbance, 72 h; at 2 µM; stronger effect = higher value.
In assay [5] the target is Calcium-dependent protein kinase 1 (Plasmodium falciparum (isolate 3D7)) (UniProt P62344). Description: PfCDPK1 kinase inhibitors, biochemical, TCAMS library (AID 1159585; cut-off not given, nearly all actives have IC50 up to about 0.98 µM;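 note: inhibitors leave more ATP so luminescence rises with inhibition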). The following applies: recombinant PfCDPK1, Kinase-Glo ATP depletion luminescence.
Calcium-dependent protein kinase 1 (Plasmodium falciparum (isolate 3D7)), sequence (P62344 whole entry, looked up): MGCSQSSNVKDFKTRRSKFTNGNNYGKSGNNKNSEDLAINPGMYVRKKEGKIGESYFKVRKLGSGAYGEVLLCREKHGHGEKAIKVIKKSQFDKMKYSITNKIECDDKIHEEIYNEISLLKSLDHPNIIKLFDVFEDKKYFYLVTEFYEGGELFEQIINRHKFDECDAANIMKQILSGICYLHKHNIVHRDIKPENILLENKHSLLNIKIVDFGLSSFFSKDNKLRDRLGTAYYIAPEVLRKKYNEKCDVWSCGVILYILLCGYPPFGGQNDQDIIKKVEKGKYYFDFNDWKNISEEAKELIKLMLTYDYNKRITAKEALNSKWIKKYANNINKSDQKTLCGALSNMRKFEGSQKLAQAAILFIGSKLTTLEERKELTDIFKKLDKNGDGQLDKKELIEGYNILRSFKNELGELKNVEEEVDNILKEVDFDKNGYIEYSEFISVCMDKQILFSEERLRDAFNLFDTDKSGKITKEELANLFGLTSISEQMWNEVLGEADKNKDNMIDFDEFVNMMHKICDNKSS
Assay [6] concerns the target Plasmodium falciparum protein kinase 6 (PK6, PF3D7_1337100) (UniProt Q8IDW1). Description: PfPK6 kinase inhibitors, biochemical, TCAMS library (AID 1159586). Conditions: recombinant PfPK6, Kinase-Glo ATP depletion luminescence. A general note: Kinase-Glo measures the ATP left after a reaction by luminescence.
The target in assay [7] is Protein kinase 7 (PK7), Plasmodium falciparum 3D7 (PF3D7_0213400) (UniProt Q7YTF7). Briefly: inhibition of Plasmodium PK7 catalytic activity – biochemical, TCAMS antimalarial set, Kinase-Glo luminescence (AID 1159587). Conditions: recombinant PfPK7, Kinase-Glo ATP depletion luminescence.
Protein kinase 7 (PK7), Plasmodium falciparum 3D7 (PF3D7_0213400), sequence (Q7YTF7 1-343): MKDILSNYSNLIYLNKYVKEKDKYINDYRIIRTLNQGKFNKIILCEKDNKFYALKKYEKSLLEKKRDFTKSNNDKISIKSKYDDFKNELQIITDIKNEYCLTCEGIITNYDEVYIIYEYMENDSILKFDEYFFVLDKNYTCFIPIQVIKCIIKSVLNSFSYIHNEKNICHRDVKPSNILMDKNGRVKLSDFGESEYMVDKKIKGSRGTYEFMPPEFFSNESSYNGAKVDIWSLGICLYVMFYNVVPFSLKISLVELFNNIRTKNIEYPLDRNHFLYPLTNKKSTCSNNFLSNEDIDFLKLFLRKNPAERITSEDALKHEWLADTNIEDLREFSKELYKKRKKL
For assay [8], the target named is Calcium-dependent protein kinase 4 (Plasmodium falciparum (isolate 3D7)) (UniProt Q8IBS5). Briefly: PfCDPK4 kinase inhibitors, biochemical, TCAMS library (AID 1159588; cut-off not given, nearly all actives have IC50 up to about 0.91 µM). The following applies: recombinant PfCDPK4, Kinase-Glo ATP depletion luminescence.
Calcium-dependent protein kinase 4 (Plasmodium falciparum (isolate 3D7)), sequence (Q8IBS5 whole entry, looked up): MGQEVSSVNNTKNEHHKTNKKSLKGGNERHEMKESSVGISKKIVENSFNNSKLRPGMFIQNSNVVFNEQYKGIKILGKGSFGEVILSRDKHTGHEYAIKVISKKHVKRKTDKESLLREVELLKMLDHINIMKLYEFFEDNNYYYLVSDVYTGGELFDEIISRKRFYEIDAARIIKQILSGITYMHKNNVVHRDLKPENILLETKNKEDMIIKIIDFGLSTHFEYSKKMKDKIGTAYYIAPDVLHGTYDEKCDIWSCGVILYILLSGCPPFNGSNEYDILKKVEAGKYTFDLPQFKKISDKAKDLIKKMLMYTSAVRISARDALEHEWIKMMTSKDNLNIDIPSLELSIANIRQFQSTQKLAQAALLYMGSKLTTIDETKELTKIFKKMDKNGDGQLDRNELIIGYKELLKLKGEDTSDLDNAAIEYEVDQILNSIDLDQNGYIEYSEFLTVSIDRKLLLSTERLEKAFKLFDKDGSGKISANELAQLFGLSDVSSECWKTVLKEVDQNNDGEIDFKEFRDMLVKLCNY

A number with no mark means an inactive call. For some of these results: Potency and affinity values are given separately. The source made the active and inactive calls. Unless noted, the rule behind the calls is not given here.

Plasmodium falciparum protein kinase 6 (PK6, PF3D7_1337100), sequence (Q8IDW1 1-305): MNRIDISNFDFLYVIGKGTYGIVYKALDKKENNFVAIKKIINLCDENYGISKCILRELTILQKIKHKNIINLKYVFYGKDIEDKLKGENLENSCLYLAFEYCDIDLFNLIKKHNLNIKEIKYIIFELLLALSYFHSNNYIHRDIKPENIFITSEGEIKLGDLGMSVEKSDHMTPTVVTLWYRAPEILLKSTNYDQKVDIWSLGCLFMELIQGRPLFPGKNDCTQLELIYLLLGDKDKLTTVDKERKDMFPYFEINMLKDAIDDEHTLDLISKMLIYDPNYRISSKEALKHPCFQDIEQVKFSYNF
L-lactate dehydrogenase (Plasmodium falciparum (isolate CDC / Honduras)), sequence (Q27743 whole entry, looked up): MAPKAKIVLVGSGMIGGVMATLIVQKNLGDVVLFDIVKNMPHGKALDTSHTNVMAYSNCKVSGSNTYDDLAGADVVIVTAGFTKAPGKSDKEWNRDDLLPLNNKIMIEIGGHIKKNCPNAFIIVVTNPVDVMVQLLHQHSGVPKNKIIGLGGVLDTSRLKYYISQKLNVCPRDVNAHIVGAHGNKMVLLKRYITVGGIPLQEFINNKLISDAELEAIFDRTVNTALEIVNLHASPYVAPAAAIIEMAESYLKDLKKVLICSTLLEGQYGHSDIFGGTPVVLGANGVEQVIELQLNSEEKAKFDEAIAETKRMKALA

Consider `Cc1cc(NC(=O)NCCN2CCC(NS(=O)(=O)c3ccc(Br)cc3)C2)c2ccccc2n1` (centres undefined), for which the results for the growth inhibition in assay [1] and in assay [4] were 51% (active) and 99% (active), respectively. For the same compound, the inhibition in assay [2] was 9%; in assay [3] it was 0%. Also, the result in assay [5], in assay [6], in assay [7] and in assay [8] was inactive.
Take `CCOc1ccc(C(=O)Nc2cc(Cl)ccc2O)cc1Cl`: the growth inhibition in assay [1] was 84% (active); in assay [4], 83% (active). Besides, the figures for the inhibition in assay [2] and in assay [3] were 11% and 0%, respectively. In addition, the result in assay [5], in assay [6], in assay [7] and in assay [8] was inactive.
On to `COC(=O)c1cccc(N2CCN(CCCNC(=O)/C(=C/C=C/c3cc4cc(Cl)c(Cl)cc4[nH]3)OC)CC2)c1`, for which the results for the growth inhibition in assay [1] and in assay [4] were 59% (active) and 100% (active), respectively. In addition, the inhibition in assay [2] was 38%; in assay [3], -1%. The result in assay [5], in assay [6], in assay [7] and in assay [8] was inactive.
As to `COc1cccc(CNc2noc(-c3c(-c4ccccc4)noc3C)n2)c1OC`, the growth inhibition in assay [1] was 86% (active); in assay [4], 97% (active). Besides, the results for the inhibition in assay [2] and in assay [3] were -3% and -2%, respectively. Further, the outcome in assay [5], in assay [6], in assay [7] and in assay [8] was inactive.
On to `Cc1ccc2c(c1)C1(CC(=O)N(CCc3scnc3C)C1=O)C(=O)N2Cc1ccccc1` (centres undefined), for which the growth inhibition was 73% (active) in assay [1] and 83% (active) in assay [4]. The inhibition in assay [2] was -5%; in assay [3], 2%. Besides, the result in assay [5], in assay [6], in assay [7] and in assay [8] was inactive.
`COc1ccc(CN2CCC(CNCC(c3ccccc3)c3ccccc3)CC2)cc1`: the growth inhibition was 95% (active) in assay [1] and 102% (active) in assay [4]. Moreover, the inhibition was 84% (active) in assay [2] and -4% in assay [3]. For the same compound, the result in assay [5], in assay [6], in assay [7] and in assay [8] was inactive.
As for `COc1cc2cc(-c3nc4ccccc4[nH]3)c(N)nc2cc1OC`, the growth inhibition in assay [1] and in assay [4] was 100% (active) each time. Moreover, the inhibition in assay [2] was 91% (active); in assay [3], 1%. In addition, the result in assay [5], in assay [6], in assay [7] and in assay [8] was inactive.
`CCOc1ccc(-c2nonc2NC(=O)c2ccc(OC)cc2)cc1OCC`: the growth inhibition in assay [1] was 77% (active); in assay [4] it was 98% (active). The inhibition in assay [2] and in assay [3] was -1% in each case. The result in assay [5], in assay [6], in assay [7] and in assay [8] was inactive.
Consider `CC(C)Cc1ccc(N2CCN(CCCCNC(=O)c3ccc(NC(=O)c4ccc(Cl)c(Cl)c4)cc3)CC2)cc1`, for which the growth inhibition in assay [1] was 25%; in assay [4] it was 94% (active). Further, the inhibition in assay [2] was 21%; in assay [3], 0%. Moreover, the outcome in assay [5], in assay [6], in assay [7] and in assay [8] was inactive.
In the case of `O=C(O)c1ccc(-c2c[nH]c3ncc(-c4ccc(Cl)cc4)cc23)cc1`, the growth inhibition in assay [1] is 99% (active); in assay [4] it was 97% (active). Further, the inhibition in assay [2] was 39%; in assay [3], 7%. Besides, the outcome in assay [5], in assay [6], in assay [7] and in assay [8] was inactive.
`O=C(NCCN1CCCC1)N1CCCN(c2ncnc3cc(-c4ccc(Cl)cc4)sc23)CC1`: the growth inhibition in assay [1] was 32%; in assay [4], 96% (active). The inhibition is 13% in assay [2] and 6% in assay [3]. Also, the result in assay [5], in assay [6], in assay [7] and in assay [8] was inactive.
Regarding `Cc1cc(C(=O)Nc2ccc(OCc3ccccc3)cc2)on1`, the results for the growth inhibition in assay [1] and in assay [4] were 89% (active) and 87% (active), respectively. Besides, the inhibition in assay [2] and in assay [3] was 1% throughout. Also, the result in assay [5], in assay [6], in assay [7] and in assay [8] was inactive.
Turning to `Cc1ccccc1C1CCN(C2CCC(NC(=O)/C=C/c3cc(C(F)(F)F)ccc3F)CC2)CC1` (centres undefined), the growth inhibition is 45% in assay [1] and 100% (active) in assay [4]. Moreover, the inhibition in assay [2] is 56% (active); in assay [3], -2%. For the same compound, the result in assay [5], in assay [6], in assay [7] and in assay [8] was inactive.
For the compound `CC(C)OC(=O)c1ccccc1S(N)(=O)=O`, the growth inhibition was -2% in assay [1] and 97% (active) in assay [4]. In addition, the inhibition was -6% in assay [2] and 1% in assay [3]. Also, the outcome in assay [5], in assay [6], in assay [7] and in assay [8] was inactive.
Consider `COc1cc(OC)c(NC(=O)C2c3ccccc3C(=O)N(CC(C)C)C2c2cccs2)cc1Cl` (centres undefined), for which the growth inhibition in assay [1] and in assay [4] was 100% (active) throughout. Further, the inhibition in assay [2] was 9%; in assay [3], -1%. Further, the outcome in assay [5], in assay [6], in assay [7] and in assay [8] was inactive.
As to `NCCNc1ccc([N+](=O)[O-])cc1C(=O)Nc1cccc(Cl)c1`, the values for the growth inhibition in assay [1] and in assay [4] were 7% and 85% (active), respectively. In addition, the values for the inhibition in assay [2] and in assay [3] were 23% and 4%, respectively. Further, the outcome in assay [5], in assay [6], in assay [7] and in assay [8] was inactive.
On to `O=S(=O)(Nc1ccc(CCN2CCC(N3CCCCC3)CC2)cc1)c1ccc(Cl)cc1`, for which the growth inhibition in assay [1] is 18%; in assay [4], 101% (active). The values for the inhibition in assay [2] and in assay [3] were 23% and -1%, respectively. Besides, the outcome in assay [5], in assay [6], in assay [7] and in assay [8] was inactive.
Regarding `CCCCCCNc1cc(C)nc2ccc(OC)cc12`, the growth inhibition in assay [1] was 94% (active); in assay [4] it was 100% (active). The figures for the inhibition in assay [2] and in assay [3] were 19% and -2%, respectively. Besides, the result in assay [5], in assay [6], in assay [7] and in assay [8] was inactive.
With `COc1ccc(C(C(=O)NC2CCN(C[C@H](O)c3ccnc4ccc(OC)cc34)CC2)N2CCN(c3ccc([N+](=O)[O-])cc3)CC2)cc1` (some centres undefined), the values for the growth inhibition in assay [1] and in assay [4] were 80% (active) and 99% (active), respectively. In addition, the inhibition was 17% in assay [2] and -3% in assay [3]. For the same compound, the outcome in assay [5], in assay [6], in assay [7] and in assay [8] was inactive.
Turning to `Cc1noc(-c2ccccc2)c1CN1CCCC2(CC(C(=O)NCc3cccc(F)c3F)=NO2)C1` (centres undefined), the growth inhibition in assay [1] is 28%; in assay [4] it was 85% (active). The inhibition in assay [2] and in assay [3] was -1% each time. Besides, the outcome in assay [5], in assay [6], in assay [7] and in assay [8] was inactive.
Turning to `COc1cc2nc(Nc3ccc4c(ccn4Cc4ccccc4)c3)nc(Nc3ccc4c(ccn4Cc4ccccc4)c3)c2cc1OC`, the figures for the growth inhibition in assay [1] and in assay [4] were 80% (active) and 89% (active), respectively. Further, the inhibition in assay [2] was -6%; in assay [3], 2%. In addition, the result in assay [5], in assay [6], in assay [7] and in assay [8] was inactive.
As for `O=C(Nc1cccc(CN2CCN(C(=O)c3cccc(Cl)c3)CC2)c1)c1ccco1`, the growth inhibition in assay [1] was 94% (active); in assay [4], 96% (active). For the same compound, the results for the inhibition in assay [2] and in assay [3] were 7% and 2%, respectively. Further, the result in assay [5], in assay [6], in assay [7] and in assay [8] was inactive.
As to `Cc1cccc2[nH]c(-c3cccc(-c4ccc(NC(=O)NC(C)C)cc4)c3)nc12`, the growth inhibition is 44% in assay [1] and 98% (active) in assay [4]. Moreover, the inhibition in assay [2] was 30%; in assay [3] it was -2%. For the same compound, the result in assay [5], in assay [6], in assay [7] and in assay [8] was inactive.

In general, inhibition refers to the drop in the measured response relative to a control, in per cent.
